In the library only some 2.2% were active in any assay of this set; here they are far more common.
TMEM16A act: TMEM16A chloride channel activators or potentiators, primary screen, cell-based, HTS. HEK293 TMEM16A/YFP-H148Q/I152L, iodide quench fluorescence; stronger effect = lower value. AID 623877, 2012. Anoctamin-1 (Mus musculus), Q8BHY3. hit rate 0.3% among 340,000. B-score at 10 µM;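 active means fluorescence-ratio B-score plate-corrected deviation score at least 3 library SD below zero, with starting fluorescence score within 5 deviations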;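 further: channel opened by trigger with iodide after compound preincubation; score built on the fluorescence ratio of max minus min over baseline; more negative score means more quench and so TMEM16A activation or potentiation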
Target sequence (Q8BHY3 whole entry, looked up): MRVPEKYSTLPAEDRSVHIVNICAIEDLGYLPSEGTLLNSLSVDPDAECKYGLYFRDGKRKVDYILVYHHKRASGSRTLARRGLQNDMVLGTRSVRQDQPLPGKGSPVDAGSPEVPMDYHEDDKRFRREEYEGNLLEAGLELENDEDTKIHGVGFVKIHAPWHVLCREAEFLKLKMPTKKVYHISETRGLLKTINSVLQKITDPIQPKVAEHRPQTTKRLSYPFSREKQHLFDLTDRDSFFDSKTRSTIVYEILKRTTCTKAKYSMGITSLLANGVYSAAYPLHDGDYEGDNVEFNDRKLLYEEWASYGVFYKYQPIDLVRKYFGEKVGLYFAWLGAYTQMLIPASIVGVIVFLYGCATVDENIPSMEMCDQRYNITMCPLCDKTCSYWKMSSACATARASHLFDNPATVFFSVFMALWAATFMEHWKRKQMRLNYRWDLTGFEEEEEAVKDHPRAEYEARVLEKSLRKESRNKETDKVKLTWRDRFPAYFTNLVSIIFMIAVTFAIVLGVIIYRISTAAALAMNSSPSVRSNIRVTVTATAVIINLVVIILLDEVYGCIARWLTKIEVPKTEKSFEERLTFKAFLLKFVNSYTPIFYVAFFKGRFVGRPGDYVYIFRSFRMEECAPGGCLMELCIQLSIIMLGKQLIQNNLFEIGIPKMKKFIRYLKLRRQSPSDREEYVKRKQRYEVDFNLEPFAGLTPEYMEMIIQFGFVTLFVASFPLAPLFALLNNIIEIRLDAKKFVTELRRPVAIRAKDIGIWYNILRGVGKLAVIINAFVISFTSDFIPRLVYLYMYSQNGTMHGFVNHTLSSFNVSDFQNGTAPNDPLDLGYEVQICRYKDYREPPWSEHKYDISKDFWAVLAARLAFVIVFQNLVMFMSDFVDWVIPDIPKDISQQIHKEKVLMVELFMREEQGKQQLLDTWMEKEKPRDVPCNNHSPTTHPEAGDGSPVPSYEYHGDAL
NOD2 RIPK2 PPI: NOD2-RIPK2 binding disruptors in cells, primary screen, fluorescence, CHO cells, BLA complementation. CCF4 ratio. inhibition, % at 4.98 µM. hit rate 0.38% among 360,000; in the data active means inhibition above about 21%;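 further: 0% = vehicle only and 100% = reference blocker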
TMEM16A inh: TMEM16A chloride channel inhibitors, primary screen, cell-based, HTS | Anoctamin-1 (Mus musculus), Q8BHY3 | hit rate 1.2% among 310,000 | normalized B-score (activity score, 25-100; higher = stronger inhibition) at 10 µM | HEK293 TMEM16A/YFP iodide influx fluorescence, ionomycin;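 active means ratio plate-corrected score three or more library SD toward inhibition, starting fluorescence score within five deviations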;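 further: score derived from kinetic fluorescence span divided by baseline fluorescence per well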
GRK2 inh: compounds blocking aptamer binding on GRK2 – biochemical, human GRK2, bead flow cytometry, HTS, primary screen; FAM-aptamer displacement from GRK2; inhibition of aptamer binding, % at 10 µM; hit rate 0.59% among 330,000; AID 488847, 2010;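 active means inhibition of aptamer binding above 40%, roughly 3 SD of noise, on plates passing a quality check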;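 further: median bead fluorescence of bound FAM aptamer so fluorescent compounds give negative values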
TLR9-MyD88 inh: inhibitors of TLR9-MyD88 association in cells, primary screen, cell-based, CHO, BLA complementation, fluorescence; Toll-like receptor 9 (Homo sapiens) + Myeloid differentiation primary response protein …; CCF4 FRET ratio; inhibition, % at 4.98 µM; hit rate 0.21% among 340,000; AID 504734, 2011;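 active means inhibition above the mean over all tested compounds plus 3 SD, cut at about 21% in these data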;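 further: 0% = DMSO only wells and 100% = clavulanate BLA inhibitor control wells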
TLR4-MyD88 BLA: inhibitors of TLR4-MyD88 association in cells, primary screen, cell-based, HeLa CL3-4, BLA complementation, FRET ratio; Toll-like receptor 4 (Homo sapiens) + Myeloid differentiation primary response protein …; HeLa CL3-4 TLR4/MyD88 BLA complementation; inhibition, % at 8.4 µM; hit rate 0.18% among 200,000; in the data active means inhibition above about 25%;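 further: 0% = vehicle and 100% = reference inhibitor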
* = called active by the depositor; i = inactive; · = not tested or not shown.

SMILES	TMEM16A act	NOD2 RIPK2 PPI	TMEM16A inh	GRK2 inh	TLR9-MyD88 inh	TLR4-MyD88 BLA
Cc1ccc(C2(c3ccc(C)cc3)CC2C(=O)Nc2ccc([N+](=O)[O-])cc2O)cc1 (stereo unspecified)	i	-9.6	100*	7.0	-4.7	-0.5
CCC(C)C(NC(=O)C(Cc1ccc(O)cc1)NC(=O)OCc1ccccc1)C(=O)OC (stereo unspecified)	·	6.3	·	·	·	·
CCCS(=O)(=O)N1CCN(C2Cc3ccccc3C2)CC1	-12.5*	12.7	i	3.0	6.0	·
COC(=O)c1ccc(-n2c(C)ccc2-c2ccccc2)cc1	i	-1.6	i	3.0	-8.3	1.2
O=C1C(Cc2ccc3[nH]ccc3c2)NC(=S)N1c1ccccc1 (stereo unspecified)	i	0.5	i	0.0	-4.8	·
CC(C)C1Nc2ccc(S(N)(=O)=O)cc2C2C=CCC21 (stereo unspecified)	i	-3.3	i	1.0	2.5	-11.5
Cc1cn2c(N)c(C=C3C=C(Cl)C(=O)C(Cl)=C3)c(=O)nc2s1	-6.78*	-1.2	·	·	4.2	-5.8
CCCCn1nnnc1C(c1cc2ccccc2o1)N1CCN(c2cc(C)nc3ccccc23)CC1 (stereo unspecified)	·	9.2	·	·	·	·
O=c1c2c(-c3ccccc3)csc2ncn1/N=C/c1cccc([N+](=O)[O-])c1O	i	-10.9	25*	3.0	1.9	13.6
O=C(Nc1ccc2c(c1)OCCO2)C(CCc1ccccc1)N1CCC(Cc2ccccc2)CC1 (stereo unspecified)	·	0.5	·	·	·	·
COc1ccccc1C(c1nnnn1C1CCCC1)N1CCN2CCCC2C1 (stereo unspecified)	-11.5*	1.8	i	0.0	-8.6	-9.4
C[C@@H]1CC[C@]2(C(=O)O)CC[C@]3(C)C(=CCC4[C@]56CC[C@@](O)(OC5)C(C)(C)C6CC[C@]43C)C2[C@H]1C (stereo partly specified)	i	-9.6	100*	0.0	3.1	·
CCN1CCN(S(=O)(=O)c2ccc(Cl)c(C(=O)N(C)Cc3ccc(Cl)cc3Cl)c2)CC1	i	-6.2	i	0.0	6.1	·
COC(=O)COc1ccc(S(=O)(=O)N2CCc3ccccc3C2)cc1C	i	1.1	i	0.0	6.1	12.6
COc1ccccc1C(O)c1ncc(-c2cccc3ccccc23)[nH]1 (stereo unspecified)	·	-8.7	·	·	·	·
CC(=O)N1CC[n+]2c(-c3ccc(Cl)cc3Cl)csc21	i	6.7	i	52.0*	0.8	-8.7
O=C1CC(c2ccc3c(c2)OCO3)c2cc3c(cc2N1)OCCO3 (stereo unspecified)	-5.13*	-1.4	i	2.0	-6.0	-8.6
CC(C)(C)OC(=O)Nc1ccccc1-n1nnnc1C(C(=O)c1ccc(F)cc1)N1CCN(c2ccccn2)CC1 (stereo unspecified)	·	-2.1	·	·	·	·
O=C(c1ccccc1)N1CN2CN(C(=O)c3ccccc3)CC([N+](=O)[O-])(C2)C1	i	-0.7	i	2.0	-1.6	-1.1
C=CCOc1ccc(CN(C)C(=O)CNC(=O)c2ccc(-c3ccccc3)cc2)cc1	i	-1.4	25*	0.0	3.5	·
CCCn1c(=O)c(C(=O)NNC(=O)c2ccccc2[N+](=O)[O-])c(O)c2ccccc21	i	-3.9	i	0.0	3.8	·
O=C(COC(=O)c1cc(NS(=O)(=O)c2cccs2)ccc1O)Nc1ccccc1	i	5.4	i	0.0	-0.1	·
O=C1NC(=S)SC1=Cc1ccccn1	·	-11.7	·	·	·	·
COc1ccc(/C=C2/SC(=S)N(CC(=O)O)C2=O)cc1OCc1ccc(Cl)cc1	i	-2.5	i	2.0	1.5	·
CCOC(=O)[C@]12CCC=C1N(Cc1cccc3ccccc13)C(=O)[C@H](CC(=O)N1CCSCC1)C2	·	-3.5	·	·	·	·
SMILES	TMEM16A act	NOD2 RIPK2 PPI	TMEM16A inh	GRK2 inh	TLR9-MyD88 inh	TLR4-MyD88 BLA
COC(=O)Cn1cc(C(=O)OC)cc(Br)c1=O	i	0.7	25*	0.0	-5.2	-6.2
C[C@H](CO)N1C[C@H](C)[C@@H](CN(C)C(=O)Nc2ccc3c(c2)OCO3)Oc2ccc(NS(=O)(=O)c3ccc(F)cc3)cc2C1=O	·	-4.1	·	0.0	6.1	·
Cc1nnc(N/N=C\c2ccc(-c3cccc(C(=O)O)c3)o2)n1N	i	-4.0	i	88.0*	1.5	-10.0
O=S(=O)(Nc1c(S(=O)(=O)c2ccccc2)c2nc3ccccc3nc2n1C1CCCCC1)c1ccccc1	i	12.4	100*	3.0	7.0	2.9
O=C(COC(=O)CC(c1ccccc1)c1ccccc1)Nc1ccc(F)c(F)c1	·	·	100*	0.0	·	-2.4
CCOC(=O)[C@]12CCCC=C1N(CCc1ccc(OC)c(OC)c1)C(=O)[C@H](CC(=O)N1CCCC1)C2	·	4.3	·	·	·	·
O=C(CCCn1c(SCC(=O)c2ccc(F)cc2)nc2ccccc2c1=O)NCc1ccccc1	i	3.6	25*	0.0	-0.1	2.5
COc1ccc(C(=O)C2CCCN(C/C=C/c3ccccc3OC)C2)c(OC)c1 (stereo unspecified)	-5.09*	-3.0	i	0.0	4.1	2.3
O=C(NC(=S)Nc1cc(Cl)ccc1Cl)c1ccco1	·	-5.6	·	·	-5.8	·
CN(C(=O)CCN1C(=O)c2ccccc2C1=O)c1ccccc1	i	10.7	i	1.0	4.6	·
COc1ccc(N=c2oc3ccccc3cc2C(=O)Nc2ccccn2)cc1OC	·	·	i	72.0*	·	-1.5
Cc1ccc(C(=O)N2CCN(c3cccc(C)c3C)CC2)cc1S(=O)(=O)N1CCOCC1	i	-0.6	·	1.0	0.5	·
COc1ccc(OCc2cc(C(=O)O)c(C)o2)cc1	·	·	i	64.0*	·	·
COc1cc(NC(=O)COc2ccc(-n3ccnc3)cc2)cc(OC)c1	i	9.3	i	0.0	1.6	-11.3
Cc1cc(NC(=O)CS(=O)c2cn(Cc3cccc(Cl)c3)c3ccccc23)no1 (stereo unspecified)	·	5.1	·	·	·	·
COc1cc(/C=C2\SC(=O)N(c3cccc(Cl)c3)C2=O)cc([N+](=O)[O-])c1O	-5.59*	-4.5	·	·	-3.8	11.6
CS(=O)(=O)c1ccc(C(=O)OCc2nnc(-c3ccc(Cl)cc3)o2)cc1[N+](=O)[O-]	i	15.1	25*	0.0	15.2	0.5
COC(=O)[C@H](CC(C)C)NC(=O)NC1CCCc2ccccc21 (stereo partly specified)	i	-7.0	i	1.0	-3.9	-8.7
COc1ccc(OCCC(=O)OCC(=O)NCCC2=CCCCC2)cc1	-34.2*	4.2	i	0.0	-2.1	3.8
O=c1cc(-c2ccccc2)oc2cc(O)c(O)c(O)c12	i	-11.7	·	1.0	0.4	·
COc1ccc(C2C(C#N)=C(N)Oc3c2sc2nc(C)cc(C)c32)cc1 (stereo unspecified)	-7.12*	-21.0	i	0.0	6.2	1.9

Screens from PubChem.
